Laboratory results: PubChem BioAssay (NCATS)
Inconclusive results are not listed. Calls of active or inactive are those of the source. Unless noted, the call rests on the fitted dose curve; in most records, active means well fitted curve in the direction sought with a large enough effect; inconclusive means small, poorly fitted or top-dose-only effect, or effect the other way, or another doubt; inactive means no such curve, though single readings can be large or run the other way.

How the values were obtained:
[1] = Inducers of the Endoplasmic Reticulum Stress Response (ERSR) in human glioma: Validation (AID 504836)
Outline: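 Stably transfected U87-MG glioma cells carrying a GRP78-based luciferase sensor; 16 h compound incubation. Luminescence end-point read 10 min after Bright-Glo addition at room temperature.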

[2] = qHTS for Inhibitors of the Functional Ribonucleoprotein Complex (vRNP) of Lassa (LASV) Arenavirus: LASV Primary Screen - GLuc reporter signal (AID 1347082; calls by dose curve; tested in HEK293 reporter line; further: series mostly up to about 57 µM; nearly all actives have a fitted effect of over 60% in size)
[3] = qHTS for Inhibitors of the Functional Ribonucleoprotein Complex (vRNP) of Lassa (LASV) Arenavirus: Viability assay - alamar blue signal for LASV Primary Screen (AID 1347083; calls by dose curve; tested in HEK293 reporter line; further: series mostly up to about 57 µM; nearly all actives have a fitted effect of over 80% in size)
[4] = qHTS for Inhibitors of the Functional Ribonucleoprotein Complex (vRNP) of Lymphocytic Choriomeningitis Arenaviruses (LCMV): Viability assay - alamar blue signal for LCMV Primary Screen (AID 1347085; calls by dose curve; tested in HEK293 reporter line; further: series mostly up to about 57 µM; nearly all actives have a fitted effect of over 80% in size)
[5] = target: Nucleoprotein (Lymphocytic choriomeningitis virus (strain Armstrong)) (UniProt P09992); test: qHTS for Inhibitors of the Functional Ribonucleoprotein Complex (vRNP) of Lymphocytic Choriomeningitis Arenaviruses (LCMV): LCMV Primary Screen - GLuc reporter signal (AID 1347086; calls by dose curve; further: series mostly up to about 57 µM; nearly all actives have a fitted effect of over 70% in size)
Sequence of Nucleoprotein (Lymphocytic choriomeningitis virus (strain Armstrong)) (P09992 whole entry, looked up): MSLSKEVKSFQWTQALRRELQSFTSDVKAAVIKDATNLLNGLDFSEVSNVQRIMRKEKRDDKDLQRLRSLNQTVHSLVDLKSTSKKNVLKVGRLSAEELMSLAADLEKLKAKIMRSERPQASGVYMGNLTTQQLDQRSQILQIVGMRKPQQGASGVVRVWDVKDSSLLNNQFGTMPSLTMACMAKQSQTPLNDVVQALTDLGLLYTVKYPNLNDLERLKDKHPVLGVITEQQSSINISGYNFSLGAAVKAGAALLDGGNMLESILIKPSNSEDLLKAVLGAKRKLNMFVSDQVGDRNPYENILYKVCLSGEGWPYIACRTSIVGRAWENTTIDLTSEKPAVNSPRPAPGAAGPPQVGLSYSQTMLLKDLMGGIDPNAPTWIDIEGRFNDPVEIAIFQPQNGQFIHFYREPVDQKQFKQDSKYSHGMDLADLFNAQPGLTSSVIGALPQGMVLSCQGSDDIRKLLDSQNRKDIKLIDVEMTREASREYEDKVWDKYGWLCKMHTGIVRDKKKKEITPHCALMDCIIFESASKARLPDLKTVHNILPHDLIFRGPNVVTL

Measured: Potency

Fc1cccc(/C=N/N=C/c2cccc(F)c2)c1
inactive: all assays above

Cc1nc2sccn2c(=O)c1CCN1CCC(=C(c2ccccc2)c2ccc(F)cc2)CC1
inactive: all assays above

CC(C)(C)[C@]1(O)CCN2C[C@H]3c4ccccc4CCc4cccc(c43)[C@@H]2C1
inactive: all assays above

CO/S(=N\S(=O)(=O)c1ccc(Cl)cc1)c1ccc([N+](=O)[O-])cc1 (stereo not given)
inactive: all assays above

N[C@H](C(=O)O)[C@H](Cc1ccccc1)C(=O)O
inactive: all assays above

CN(C)CCCO[C@@H]1[C@H]2OC(C)(C)O[C@H]2O[C@@H]1[C@H](O)CO
inactive: all assays above
